Assay in all cases: HT-SELEX; 20 mM HEPES pH 7, 140 mM KCl, 5 mM NaCl, 1 mM K2HPO4, 2 mM MgSO4, 100 uM EGTA, ZnSO4, 0.1% Tween20; room temperature, 1 h; high values mean tight binding
Common to all, as to conditions: protein: ivt; tags: eGFP (N-terminal); dsDNA, one strand shown

The target of test [1] is ZNF721 full-length (Homo sapiens, UniProt Q8TF20-2 1-923). The method, boiled down: (§1)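 A tagged transcription factor, either full-length or its DNA-binding-domain fragment, was made in HEK293 lysate or cell-free extract, immobilised on beads and incubated with a randomized 40-base DNA library for 1 h at room temperature in HEPES/KCl low-stringency buffer containing Tween20. Washed beads were heat-eluted, and the bound DNA was PCR-amplified over successive cycles and Illumina-sequenced at ~3 million 60 bp reads per sample. The binding signal is the relative k-mer count in selected reads, where a higher value means tighter binding.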

Test [2] deals with ZNF721 DBD1 (Homo sapiens, UniProt Q8TF20-2 29-461). The method, boiled down: as §1
Test [3] deals with ZNF721 DBD2 (Homo sapiens, UniProt Q8TF20-2 395-923). The method, boiled down:
as §1

Chain of ZNF721 DBD2 (Q8TF20 383-911): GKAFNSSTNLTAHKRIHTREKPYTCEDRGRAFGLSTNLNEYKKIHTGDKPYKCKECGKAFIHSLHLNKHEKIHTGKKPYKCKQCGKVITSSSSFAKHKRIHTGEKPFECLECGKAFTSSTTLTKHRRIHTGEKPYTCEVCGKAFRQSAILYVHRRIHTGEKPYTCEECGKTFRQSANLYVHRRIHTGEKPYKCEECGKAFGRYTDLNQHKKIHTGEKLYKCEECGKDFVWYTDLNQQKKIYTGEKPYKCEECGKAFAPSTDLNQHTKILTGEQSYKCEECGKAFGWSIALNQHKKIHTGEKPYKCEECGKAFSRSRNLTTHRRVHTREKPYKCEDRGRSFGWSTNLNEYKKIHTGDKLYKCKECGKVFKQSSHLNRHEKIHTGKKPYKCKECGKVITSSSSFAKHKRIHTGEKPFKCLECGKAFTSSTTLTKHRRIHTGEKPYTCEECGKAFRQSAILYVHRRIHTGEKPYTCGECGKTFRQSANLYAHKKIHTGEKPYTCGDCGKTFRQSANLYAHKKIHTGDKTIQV
Chain of ZNF721 DBD1 (Q8TF20 17-449): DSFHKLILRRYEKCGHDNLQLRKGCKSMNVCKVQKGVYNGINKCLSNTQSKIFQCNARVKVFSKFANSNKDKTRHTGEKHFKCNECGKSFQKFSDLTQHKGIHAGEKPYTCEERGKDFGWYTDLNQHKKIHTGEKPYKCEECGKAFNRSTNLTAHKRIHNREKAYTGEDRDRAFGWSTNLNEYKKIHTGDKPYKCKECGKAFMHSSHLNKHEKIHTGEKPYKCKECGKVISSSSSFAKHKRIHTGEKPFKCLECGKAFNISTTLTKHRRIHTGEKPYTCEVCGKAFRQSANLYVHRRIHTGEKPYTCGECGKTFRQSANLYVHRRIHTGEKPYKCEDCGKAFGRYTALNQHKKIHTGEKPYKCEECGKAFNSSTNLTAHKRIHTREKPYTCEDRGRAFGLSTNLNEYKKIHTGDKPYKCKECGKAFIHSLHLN
Chain of ZNF721 full-length (Q8TF20 other isoform, or with tags, fused parts or gaps): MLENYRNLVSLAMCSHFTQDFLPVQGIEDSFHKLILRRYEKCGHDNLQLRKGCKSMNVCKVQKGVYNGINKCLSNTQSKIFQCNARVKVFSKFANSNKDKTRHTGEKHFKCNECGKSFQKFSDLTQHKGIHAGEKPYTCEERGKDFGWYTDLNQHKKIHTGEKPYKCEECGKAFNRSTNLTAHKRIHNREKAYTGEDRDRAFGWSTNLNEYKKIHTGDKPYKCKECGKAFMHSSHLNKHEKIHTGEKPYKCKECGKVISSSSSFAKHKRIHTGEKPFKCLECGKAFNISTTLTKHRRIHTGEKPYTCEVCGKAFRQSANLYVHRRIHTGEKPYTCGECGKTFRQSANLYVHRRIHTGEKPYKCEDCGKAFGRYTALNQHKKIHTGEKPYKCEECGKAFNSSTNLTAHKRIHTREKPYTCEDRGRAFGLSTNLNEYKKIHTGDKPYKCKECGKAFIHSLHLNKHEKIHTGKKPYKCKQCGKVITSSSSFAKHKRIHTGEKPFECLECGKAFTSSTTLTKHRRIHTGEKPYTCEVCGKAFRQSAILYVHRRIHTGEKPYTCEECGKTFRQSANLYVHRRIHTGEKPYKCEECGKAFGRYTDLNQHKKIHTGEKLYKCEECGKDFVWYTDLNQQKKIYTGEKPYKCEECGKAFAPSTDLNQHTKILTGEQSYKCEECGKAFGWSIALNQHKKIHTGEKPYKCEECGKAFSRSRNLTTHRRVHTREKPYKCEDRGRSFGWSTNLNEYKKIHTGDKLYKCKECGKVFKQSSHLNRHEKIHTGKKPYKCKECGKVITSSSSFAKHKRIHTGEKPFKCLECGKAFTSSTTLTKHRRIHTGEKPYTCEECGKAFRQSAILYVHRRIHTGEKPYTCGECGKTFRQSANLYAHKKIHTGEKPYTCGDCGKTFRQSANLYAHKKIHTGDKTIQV

For CACAAAAAAG, the binding signal was determined as 0.102 relative 10-mer count in test [1], 0.00853 relative 10-mer count in test [2] and 0.0405 relative 10-mer count in test [3].
On to CCCCCAGCCC, for which the binding signal in test [1] amounted to 0.146 relative 10-mer count; in test [2] it was 0.00587 relative 10-mer count; in test [3], 0.00252 relative 10-mer count.
On the same counts, the results for CACCCCATCC are 0.11 relative 10-mer count, 0.00372 relative 10-mer count and 0.00575 relative 10-mer count.
For CCCCCCCACG the same measures were 0.116 relative 10-mer count, 0.00399 relative 10-mer count and 0.00443 relative 10-mer count.
For AAAAGCGTAC the same measures were 0.118 relative 10-mer count, 0.0294 relative 10-mer count and 0.0176 relative 10-mer count.
With CCACCCCACC, the binding signal in test [1] is 0.411 relative 10-mer count; in test [2], 0.0178 relative 10-mer count; in test [3], 0.00731 relative 10-mer count.
On the same counts, the results for AAAAAAAGCT are 0.472 relative 10-mer count, 0.169 relative 10-mer count and 0.00923 relative 10-mer count.
In the case of CCCACCCCCA, the binding signal in test [1] was 0.28 relative 10-mer count; in test [2], 0.0118 relative 10-mer count; in test [3] it was 0.00647 relative 10-mer count.
For ACACCACCCC the same measures were 0.128 relative 10-mer count, 0.00394 relative 10-mer count and 0.00276 relative 10-mer count.
On the same counts, the results for CCCGCCCCAC are 0.207 relative 10-mer count, 0.00784 relative 10-mer count and 0.00252 relative 10-mer count.
Regarding CCCACCCATC, the binding signal was 0.112 relative 10-mer count in test [1], 0.00514 relative 10-mer count in test [2] and 0.00587 relative 10-mer count in test [3].
As to CCTCCCACCA, the binding signal in test [1] was 0.115 relative 10-mer count; in test [2] it was 0.00784 relative 10-mer count; in test [3], 0.00491 relative 10-mer count.
For ACCCCATCCC, the binding signal in test [1] stood at 0.102 relative 10-mer count; in test [2], 0.00367 relative 10-mer count; in test [3], 0.0024 relative 10-mer count.
For CACCACCCGC the same measures were 0.111 relative 10-mer count, 0.00454 relative 10-mer count and 0.00527 relative 10-mer count.
On the same counts, the results for CCTCCCCCAC are 0.216 relative 10-mer count, 0.01 relative 10-mer count and 0.00767 relative 10-mer count.
Regarding CCTCACCCCC, the binding signal in test [1] worked out at 0.156 relative 10-mer count; in test [2], 0.00683 relative 10-mer count; in test [3], 0.0018 relative 10-mer count.
Turning to ACCACCCCCA, the binding signal in test [1] is 0.142 relative 10-mer count; in test [2], 0.00505 relative 10-mer count; in test [3], 0.00204 relative 10-mer count.
For AAAAAGAAGC, the binding signal in test [1] came to 0.126 relative 10-mer count; in test [2] it was 0.0301 relative 10-mer count; in test [3], 0.0126 relative 10-mer count.
Consider CTAAAAAAAA, for which the binding signal in test [1] stood at 0.107 relative 10-mer count; in test [2] it was 0.0111 relative 10-mer count; in test [3] it was 0.0533 relative 10-mer count.
Regarding CACCCCGCCC, the results for the binding signal in test [1], in test [2] and in test [3] were 0.205 relative 10-mer count, 0.00656 relative 10-mer count and 0.003 relative 10-mer count, respectively.
As to GCACCCCCAC, the results for the binding signal in test [1], in test [2] and in test [3] were 0.107 relative 10-mer count, 0.00523 relative 10-mer count and 0.0174 relative 10-mer count, respectively.
As for CCACCGCCCA, the binding signal was found to be 0.131 relative 10-mer count in test [1], 0.00477 relative 10-mer count in test [2] and 0.00575 relative 10-mer count in test [3].
For ACCCCACCCT the same measures were 0.104 relative 10-mer count, 0.005 relative 10-mer count and 0.00372 relative 10-mer count.
As for ACCCCACCGC, the binding signal in test [1] worked out at 0.106 relative 10-mer count; in test [2] it was 0.00408 relative 10-mer count; in test [3], 0.00336 relative 10-mer count.
As for CCGCCCCCCC, the binding signal in test [1] turned out to be 0.197 relative 10-mer count; in test [2] it was 0.00775 relative 10-mer count; in test [3], 0.00192 relative 10-mer count.
For CCCCCCCAAC the same measures were 0.155 relative 10-mer count, 0.0044 relative 10-mer count and 0.00791 relative 10-mer count.
With CTCCCCACCA, the results for the binding signal in test [1], in test [2] and in test [3] were 0.115 relative 10-mer count, 0.00596 relative 10-mer count and 0.00587 relative 10-mer count, respectively.

These data come from publication PMC13541613, “GHT-SELEX demonstrates unexpectedly high intrinsic sequence specificity and complex DNA binding of many human transcription factors”.
